Test results reported in PubChem BioAssay AID1159580 (chemical genetic matrix, 2015).
Hit rate of the full screen: of about 5,500 compounds, about 2,000 (36%) were called active. Another 18% or so got no clear call; they are omitted. This is one part of the list. Unmarked numbers belong to inactive results. No stated cut-off is given here; in the data, active means normalized growth mostly below about 0.91 (no sharp cut-off); inconclusive means no clear call, values can overlap the other calls; inactive means mostly above about 0.92.

Assay: chemical genetic growth profiling, strain panel (AID 1159580);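 further: tested at 20 µM; growth read once vehicle control cultures reached saturation at 30 °C; 1 = growth at the plate median or of vehicle wells; lower values mean less growth of the strain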
Details: S. cerevisiae deletion strains, growth OD
[1] = locus YAL013W, strain DEP1, active compounds read low
[2] = locus YBR229C, strain ROT2, active compounds read low
[3] = locus YDL101C, strain DUN1, active compounds read low
[4] = locus YDR150W, strain NUM1, active compounds read low
[5] = locus YEL061C, strain CIN8, active compounds read low
[6] = locus YGR078C, strain PAC10, active compounds read low
[7] = locus YHR030C, strain SLT2, active compounds read low
[8] = locus YHR087W, strain rtc3, active compounds read low
[9] = locus YJR043C, strain POL32, active compounds read low
[10] = locus YJR075W, strain HOC1, active compounds read low
[11] = locus YLR039C, strain RIC1, active compounds read low
[12] = locus YLR058C, strain SHM2 (second series), active compounds read low
[13] = locus YLR085C, strain ARP6, active compounds read low
[14] = locus YLR262C, strain YPT6, active compounds read low
[15] = locus YML094W, strain GIM5, active compounds read low
[16] = locus YMR219W, strain ESC1, active compounds read low
[17] = locus YMR263W, strain SAP30, active compounds read low
[18] = locus YNL153C, strain GIM3, active compounds read low
[19] = locus YNL298W, strain CLA4 (second series), active compounds read low
[20] = locus YNL322C, strain KRE1, active compounds read low
[21] = locus YNR030W, strain Alg12, active compounds read low
[22] = locus YPL055C, strain LGE1, active compounds read low
[23] = locus YPL241C, strain CIN2, active compounds read low
[24] = locus YPR135W, strain CTF4, active compounds read low

Q: For `O=C(O)CSCC(=O)NC1CCN(Cc2ccccc2)CC1`, which normalized growth [1] is on record?
A: 1.01

Q: What about the normalized growth [2] of the same molecule?
A: 1.01

Q: What about the normalized growth [3] of the same molecule?
A: 0.997

Q: And the normalized growth [4]?
A: 1.01

Q: What about the normalized growth [5] of the same molecule?
A: 1.02

Q: What about the normalized growth [6] of the same molecule?
A: 1

Q: What about the normalized growth [7] of the same molecule?
A: 1.08

Q: And the normalized growth [8]?
A: 0.994

Q: What about the normalized growth [9] of the same molecule?
A: 1

Q: And the normalized growth [10]?
A: 1.01

Q: And the normalized growth [11]?
A: 1.02

Q: What about the normalized growth [12] of the same molecule?
A: 0.998

Q: What about the normalized growth [13] of the same molecule?
A: 0.993

Q: What about the normalized growth [14] of the same molecule?
A: 1.05

Q: And the normalized growth [15]?
A: 1.02

Q: And the normalized growth [16]?
A: 1.01

Q: And the normalized growth [17]?
A: 0.998

Q: And the normalized growth [18]?
A: 1.01

Q: And the normalized growth [19]?
A: 1.03

Q: And the normalized growth [20]?
A: 1.02

Q: And the normalized growth [21]?
A: 1.02

Q: What about the normalized growth [22] of the same molecule?
A: 1.02

Q: And the normalized growth [23]?
A: 1.04

Q: What about the normalized growth [24] of the same molecule?
A: 1

Q: What does the source list for `O=C(NC1CCN(Cc2ccc(Cl)c(Cl)c2)CC1)c1ccccc1`?
A: normalized growth [1]: 1.01; normalized growth [2]: 1; normalized growth [3]: 0.996; normalized growth [4]: 0.977; normalized growth [5]: 0.946; normalized growth [6]: 1.01; normalized growth (locus YGR229C, strain SMI1, active compounds read low): 1; normalized growth [7]: 0.641 (active); normalized growth [8]: 0.987; normalized growth [9]: 1.01; normalized growth [10]: 1.02; normalized growth (locus YKL190W, strain CNB1, active compounds read low): 1; normalized growth [11]: 0.94; normalized growth [12]: 1.01; normalized growth [13]: 0.86; normalized growth [14]: 0.825; normalized growth [15]: 0.889; normalized growth [16]: 0.992; normalized growth [17]: 0.998; normalized growth [18]: 0.988; normalized growth [19]: 0.986; normalized growth [20]: 1; normalized growth [21]: 0.96; normalized growth (locus YOL006C, strain TOP1, active compounds read low): 0.683 (active); normalized growth [22]: 0.995; normalized growth [23]: 0.93; normalized growth [24]: 0.783
